# Efflux pump mplx: inhibitors of Candida efflux pumps in yeast, primary screen, S. cerevisiae, Nile Red, multiplex. S. cerevisiae Candida pump triplex. inhibition, % at 10 µM. 330,000 tested, 0.44% active. AID 485275, 2010;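 active = plate passing quality check with inhibition over a set limit, or well fluorescence over plate mean plus 4 SD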;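 also: Nile Red retained in pooled yeast measured as flow cytometry median fluorescence; 0% = buffer negative control and 100% = Enniatin B positive control; higher means more Nile Red kept so more efflux inhibition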
# GRK2 inh: compounds blocking aptamer binding on GRK2 – biochemical, human GRK2, bead flow cytometry, HTS, primary screen; inhibition of aptamer binding, % at 10 µM; 330,000 tested, 0.59% active; Beta-adrenergic receptor kinase 1 (Homo sapiens), P25098; FAM-aptamer displacement from GRK2; AID 488847, 2010;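 active = inhibition of aptamer binding above 40%, roughly 3 SD of noise, on plates passing a quality check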;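 also: median bead fluorescence of bound FAM aptamer so fluorescent compounds give negative values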
# Target sequence (P25098 whole entry, looked up): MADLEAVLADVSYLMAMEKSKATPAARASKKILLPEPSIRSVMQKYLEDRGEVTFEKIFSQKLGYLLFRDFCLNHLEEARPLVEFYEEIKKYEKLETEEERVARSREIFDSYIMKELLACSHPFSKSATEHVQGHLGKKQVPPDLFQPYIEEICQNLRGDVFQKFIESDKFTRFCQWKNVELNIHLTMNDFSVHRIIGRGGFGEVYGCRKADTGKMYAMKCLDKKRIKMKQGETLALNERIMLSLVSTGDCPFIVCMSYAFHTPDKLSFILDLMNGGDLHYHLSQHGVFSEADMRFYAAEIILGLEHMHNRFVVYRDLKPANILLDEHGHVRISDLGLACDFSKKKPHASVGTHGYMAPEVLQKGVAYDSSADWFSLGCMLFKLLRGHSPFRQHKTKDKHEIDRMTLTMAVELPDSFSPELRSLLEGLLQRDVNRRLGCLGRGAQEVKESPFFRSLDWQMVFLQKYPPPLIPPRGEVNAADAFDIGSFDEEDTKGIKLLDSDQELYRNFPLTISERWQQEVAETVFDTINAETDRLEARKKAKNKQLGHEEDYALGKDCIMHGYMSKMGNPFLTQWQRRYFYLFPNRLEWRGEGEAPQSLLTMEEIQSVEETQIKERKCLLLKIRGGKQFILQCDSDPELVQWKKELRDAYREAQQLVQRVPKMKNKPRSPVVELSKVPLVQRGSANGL
# ALR inh: inhibitors of human ALR sulfhydryl oxidase, primary screen, biochemical, H2O2 detection, HRP-luminol luminescence, single point | AID 485317, 2010 | 290,000 tested, 3.8% active | purified ALR, DTT oxidation | FAD-linked sulfhydryl oxidase ALR (Homo sapiens), P55789 | inhibition, % (concentration not given with the values);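 active = mean replicate inhibition above about 79%, with every replicate also reaching it, limit read from the data; inconclusive = only one of the two criteria met; inactive = mean below limit and not every replicate reaching it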
# Rce1 inh: yeast Rce1p protease inhibitors, primary screen, biochemical, fluorescence, cell-free homogeneous; CAAX prenyl protease 2 (Saccharomyces cerevisiae (strain ATCC 204508 / S288c)), Q03530; 290,000 tested, 0.27% active; yeast membranes, quenched prenylated peptide cleavage fluorescence; AID 2563, 2010; calls only;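 active = fall in fluorescence gain of 50% or more versus controls, with final raw signal at or below 3038400; inconclusive = same 50% fall but final raw signal above 3038400; inactive = fall in fluorescence gain under 50%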;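 also: plate controls were neutral control wells for no effect and wells lacking membranes for full effect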
# Rtt109 HAT inh: inhibitors of C. albicans Rtt109/Vps75 HAT, primary screen, biochemical, ThioGlo CoA-SH fluorescence, plate reader. purified Rtt109/Vps75, 4 h. inhibition, % at 34.9 µM. 330,000 tested, 0.16% active. AID 540336, 2011;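 active = inhibition of at least 50% in every replicate; inconclusive = best replicate reaches 50% inhibition but some replicates fall short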
# HDAC3 inh: HDAC3 deacetylase inhibitors, primary screen, biochemical, fluorescence, cell-free homogeneous; Histone deacetylase 3 (Homo sapiens), O15379; AID 2718, 2010; inhibition, % at 8.3 µM; 320,000 tested, 0.15% active; recombinant HDAC3, fluorogenic peptide/trypsin coupled; in the data active = inhibition above about 26%, passing the limit was not always enough; inconclusive = no clear call, values can overlap the other calls
# Numbers without * were called inactive; i = inactive; ? = inconclusive; · = no result shown; + = active, no number. The list is not random: actives were taken first. Their share in the collection is about 4.5%.
SMILES,Efflux pump mplx,GRK2 inh,ALR inh,Rce1 inh,Rtt109 HAT inh,HDAC3 inh
COc1cccc(CNC(=O)CCNC(=O)N2CCn3c2nc2ccccc23)c1,0.7,2.0,97.9*,i,4.5,10.7
O=C1c2cccc(OCC(=O)N3N=C(c4cccs4)CC3c3ccc(F)cc3)c2CCN1Cc1cccnc1 (centres undefined),-0.3,0.0,-0.5,+,1.3,-4.6
CC1(c2ccncc2)Nc2ccccc2-c2nc3ccccc3n21 (centres undefined),0.0,1.0,61.2,+,-59.7,-50.2
S=C(NCCN1CCOCC1)C(=S)NCCN1CCOCC1,·,·,·,·,2.6,·
CC(C(=O)NC1(C#N)CCCCC1)N(C)CC(=O)Nc1ccc(Cl)c(Cl)c1 (centres undefined),0.3,6.0,-2.3,·,14.9,8.8
COc1cc(CNC2CCCCCCC2)c(Br)cc1OCCO,0.0,0.0,2.1,i,-7.5,6.6
O=c1c(-c2nnc(SCc3ccc(Cl)c(Cl)c3)o2)cccn1Cc1ccccc1,-0.1,1.0,1.0,+,1.5,-11.1
O=C1CCCCCN1Cc1nnc(SCc2nc3ccccc3s2)n1-c1ccccn1,-0.1,3.0,·,i,-14.3,-8.0
Fc1ccc(Br)cc1C1C=C(c2ccc(Br)cc2)Nc2ncnn21 (centres undefined),0.2,0.0,90.5*,i,-353.4,-0.1
NC(=O)NC1CCCc2c1[nH]c1ccc(Cl)cc21 (centres undefined),0.0,0.0,98.1*,i,-2.2,5.2
CCN1C(=O)[C@H]2[C@@H](c3ccc(-c4cccc(Cl)c4)c(OC)c3)N3CCCC[C@@]3(C(=O)OC)[C@H]2C1=O,-0.1,6.0,4.3,·,1.8,-0.8
O=S(=O)(NCCOc1ccccc1F)c1cccc(Br)c1,-0.1,0.0,-4.0,·,-5.6,11.3
O=c1[nH]c(C2CCN(S(=O)(=O)c3ccc4c(c3)OCCO4)CC2)nc2c1nnn2Cc1c(F)cccc1Cl,0.0,0.0,·,i,-2.1,-5.1
O=C(O)c1ccc(N/N=C/C2=C(N3CCOCC3)C(=C\c3ccccc3)/CC2)cc1,0.1,0.0,97.0*,i,5.8,4.9
Cc1ccc(-c2n[nH]c(=S)n2/N=C/c2ccc(C(=O)O)cc2)cc1,-0.2,0.0,89.9*,i,-2.6,10.5
O=C(COC(=O)c1ccc(OC(F)F)cc1)NCc1cccs1,0.0,2.0,-10.3,·,-1.5,1.6
Cc1cccc(N2CCN(C(=O)C3CCCN(S(=O)(=O)c4cnc[nH]4)C3)CC2C)c1 (centres undefined),0.1,0.0,98.9*,i,·,0.7
CCOc1cccc(C(=O)Nc2ccc3c(c2)OCCO3)c1,0.9,0.0,0.1,i,28.1,3.0
CC1CCN(C(=O)N2c3ccccc3Sc3ccccc32)CC1,0.0,0.0,88.6*,i,-12.4,3.5
CCC(CO)n1c(SCc2cc(=O)oc3cc(C)ccc23)nc2ccccc2c1=O (centres undefined),-0.1,0.0,98.7*,i,0.3,1.2
CCOc1cc(/C=C2\N=C(SCC)SC2=O)cc([N+](=O)[O-])c1OC(C)=O,0.0,2.0,34.2,i,7.7,-6.0
O=C(CSc1n[nH]c(-c2ccncc2)n1)Nc1ccc(Cl)c(C(=O)O)c1,0.0,0.0,·,i,-10.8,-0.5
Cc1ccc(-c2n[nH]c(=S)n2C)cc1,·,·,·,i,15.9,·
COC(=O)CSc1nnc(C)c(=O)[nH]1,0.0,0.0,-5.6,i,-2.0,1.6
O=C(Cc1ccccc1F)Nc1cc(S(=O)(=O)N2CCCC2)ccc1Cl,-0.4,2.0,-12.1,·,18.2,-8.5
SMILES,Efflux pump mplx,GRK2 inh,ALR inh,Rce1 inh,Rtt109 HAT inh,HDAC3 inh
CC(=O)N1CC(=O)N=C1SCC(=O)Nc1nc(-c2ccccc2)c(-c2ccccc2)s1,-0.3,5.0,98.7*,i,3.6,28.5*
CCc1nnc(NC(=O)CCNC(=O)c2ccco2)s1,-0.3,1.0,·,i,-2.0,-2.1
O=C(O)c1ccc(CNC(=O)C23CC4CC(CC(C4)C2)C3)cc1,0.0,0.0,-4.8,i,7.0,-2.3
CC(C)c1c(C(=O)N/N=C/c2ccsc2)nnn1-c1nonc1N,0.2,3.0,-17.8,+,2.1,2.5
CCC/C(O)=C1\C(=O)CC(C)(C)CC1=Nc1ccccc1O,-0.1,4.0,87.2*,i,-0.2,5.4
COc1ccc(N2CCN(C(=O)CSc3nnnn3C3CC3)CC2)cc1,0.1,1.0,86.6*,·,-4.5,5.2
COc1ccc(CCNC(=O)CSC(=O)c2ccccc2)cc1OC,-0.1,3.0,98.8*,i,12.7,-0.1
Cc1cc(Cl)cc(C)c1OCCOCCNCc1ccccc1,0.1,0.0,1.3,i,-4.7,2.6
CC1CCN(Cc2cc(=O)oc3ccc4ccccc4c23)CC1,-0.2,14.0,·,i,5.8,-2.0
O=C(Nc1ccccc1O)c1ccc(NS(=O)(=O)c2cccc3cccnc23)cc1,0.0,2.0,44.3,i,3.5,102.7*
Cn1c(-c2ccccc2)cnc1SCC(=O)N1CCCCC1,0.0,0.0,99.9*,i,6.4,5.8
Cc1ccccc1SCC(=O)OCC(=O)Nc1ccc(N(C)C)cc1,-0.1,0.0,99.2*,i,0.3,3.5
Cc1oc(-c2ccc(Cl)cc2)nc1CN1CCCC(C(=O)NCCCN2CCCC2=O)C1 (centres undefined),0.2,0.0,3.7,·,8.6,5.4
CN(C)c1ccc(NC(=O)COC(=O)Cn2nnc3ccccc32)cc1,-0.2,3.0,99.0*,i,-8.7,-7.7
Nc1nnnn1/N=C/c1ccccc1OCc1ccc(Cl)cc1Cl,-2.6,0.0,-0.7,+,-4.5,-3.9
S=C(Nc1cccc(Cl)c1)N1CCN(c2ccccn2)CC1,0.4,1.0,-6.2,i,1.4,-1.3
COC(=O)Cn1c(=NC(=O)c2ccc(Cl)s2)sc2cc(C)ccc21,-1.5,0.0,-3.1,i,0.1,7.5
